Only some compounds are listed: those with a hit (about 1.2% of all), similar ones and a draw of the others.
YjeE inh = qHTS Assay for Inhibitors of YjeE; tRNA threonylcarbamoyladenosine biosynthesis protein TsaE (Escherichia coli (strain …; purified YjeE enzyme, qHTS inhibition assay; Potency, µM; hit rate 0.05% among 71,000; AID 605, 2007
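Fluorescence polarization of a BODIPY Texas Red–ADP probe (2 uM) bound to purified YjeE (10 uM) was read after 15 min room-temperature incubation with compounds. Loss of polarization marks inhibitors; ADP serves as titrated control.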
BRCT PPI green = qHTS Assay for Inhibitors of BRCT-Phosphoprotein Interaction (Green Fluorophore); Potency, µM (doses to about 76.9 µM), without a hit: at the top dose activity change, negative = inhibition, usual class: inhibitors; hit rate 0.05% among 75,000; Breast cancer type 1 susceptibility protein (Homo sapiens), P38398; BRCA1 BRCT-phosphopeptide binding, green fluorescence polarization;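 note: potency is the fitted concentration of half-maximal effect; plate controls were peptide without protein for full effect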
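Compounds were incubated for 12 min at room temperature with a complex of 100 nM fluorescein-tagged pBACH1 decapeptide and 250 nM His-tagged BRCT protein. Buffer was phosphate pH 7.3 with EDTA, DTT and Tween 20. Disruption of binding lowers the polarization signal.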
Pol III holo inh = qHTS Assay for Inhibitors of DNA Polymerase III Holoenzyme System. reconstituted DNA polymerase III holoenzyme replication, biochemical. hit rate 0.25% among 71,000. Potency, µM (doses to about 57.1 µM), for inactives: at the top dose activity change, negative = inhibition; note: potency is the fitted concentration of half-maximal effect; % is set by controls: 0 for no effect and ±100 for the full control effect
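Reconstituted *E. coli* holoenzyme (0.35 nM Pol III, 1 nM beta, 154 nM SSB, 2 nM primase) was preincubated with compound for 15 min at RT. Synthesis on 1.4 nM ssM13Gori ran 35 min, then was stopped with PicoGreen/EDTA and read as dsDNA fluorescence.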
GBA activity = Glucocerebrosidase; AID 360, 2006; purified enzyme, resorufin glucoside fluorescence (screen aimed at inhibitors), 20 min; hit rate 1.1% among 48,000; Lysosomal acid glucosylceramidase (Homo sapiens), P04062; Potency, µM; in the data active = potency below about 15 µM; inconclusive = mostly about 16 µM to 33 µM;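 note: potency is the fitted concentration of half-maximal effect; the screen sought inhibitors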
Target sequence (P04062 whole entry, looked up): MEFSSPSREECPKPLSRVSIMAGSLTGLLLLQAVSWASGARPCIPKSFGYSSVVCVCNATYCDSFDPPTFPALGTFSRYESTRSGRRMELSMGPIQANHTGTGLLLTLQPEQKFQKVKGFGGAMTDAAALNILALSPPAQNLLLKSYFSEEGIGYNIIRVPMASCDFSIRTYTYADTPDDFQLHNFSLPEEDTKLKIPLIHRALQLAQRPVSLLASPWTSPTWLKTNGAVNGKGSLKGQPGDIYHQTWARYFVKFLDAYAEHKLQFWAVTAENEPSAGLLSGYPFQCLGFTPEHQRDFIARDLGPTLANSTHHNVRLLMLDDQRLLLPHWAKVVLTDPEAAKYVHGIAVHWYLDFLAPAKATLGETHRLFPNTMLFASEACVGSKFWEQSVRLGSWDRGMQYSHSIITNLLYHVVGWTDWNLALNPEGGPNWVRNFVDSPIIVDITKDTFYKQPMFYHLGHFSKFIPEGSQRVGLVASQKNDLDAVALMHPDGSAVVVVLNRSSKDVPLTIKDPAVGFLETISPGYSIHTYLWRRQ
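Wild-type enzyme at 0.2 nM final in 50mM citric acid/KH2PO4, 10mM sodium taurocholate, 0.01% tween-20, pH 5.9, with resorufin beta-D-glucopyranoside at 30 uM final. Compounds titrated, 20 min at RT, red fluorescence read; AC50 from titration.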
Hsp90 Hop PPI = qHTS Assay for Disrupters of an Hsp90 Co-Chaperone Interaction. Hsp90 C-terminal peptide / TPR2A (Hop) interaction, human. AlphaScreen TPR2A-His6 binding biotin-Hsp90 C-terminal peptide. Potency, µM (series often up to 57 µM), without a hit: at the highest dose activity change, negative = inhibition. hit rate 0.44% among 71,000. AID 595, 2007; active = well fitted curve in either direction with a large enough effect; inconclusive = small, poorly fitted or top-dose-only effect, or another doubt; note: potency is the fitted concentration of half-maximal effect; % is set by controls: 0 for no effect and ±100 for the full control effect
BRCT inh red = qHTS Assay for Inhibitors of BRCT-Phosphoprotein Interaction (Red Fluorophore). AID 892, 2007. Breast cancer type 1 susceptibility protein (Homo sapiens), P38398. hit rate 0.03% among 75,000. BRCT-phosphopeptide binding, red fluorescence polarization. Potency, µM (top dose mostly 76.9 µM), for inactives: at the top dose activity change, negative = inhibition, hits mostly inhibitors; note: % is set by controls: 0 for no effect and ±100 for the full control effect
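Rhodamine-labelled pBACH1 10-mer (100 nM) bound to BRCT domain (100 nM) at pH 7.3; compounds incubated 12 min room temperature, polarization read. Free peptide defines full inhibition; unlabelled decapeptide titrated as control.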
Starred values were filed as active, the others as inactive; [ ] = remark or other dose. Unless noted, calls come from the whole dose curve; as a rule, active = well fitted curve in the direction sought with a large enough effect; inconclusive = small, poorly fitted or top-dose-only effect, or another doubt; inactive = no such curve, though single readings can be large; an effect the other way counts as inactive or inconclusive.

`C[C@@H]1OC(OC2C(OC3CC[C@@]4(C)C5CC=C6C7CC(C)(C)CC[C@@]7(C(=O)O)CCC6(C)C5(C)CCC4[C@]3(C)CO)OCC(O)C2O)C(O)C(O)C1O` (stereo partly specified) gave BRCT PPI green -3.4% and BRCT inh red -2.6%.
Screening Cc1cc(=O)n2[nH]c(C)c(-c3ccccc3)c2n1 returned YjeE inh inactive, BRCT PPI green -1.2%, Pol III holo inh -0.5%, Hsp90 Hop PPI 1.2% and BRCT inh red -0.2%.
O=C(Nc1ccccc1C(=O)NCC1CCCO1)c1ccco1 (stereo unspecified) was read as YjeE inh inactive, BRCT PPI green -2.3%, Pol III holo inh -2.2%, GBA activity >76.9, Hsp90 Hop PPI -1.4% and BRCT inh red -1.9%.
`C=C1C[C@@]23C[C@]1(O)CC[C@@H]2[C@]12C=C[C@@H](O)[C@@](C)(C(=O)O1)[C@@H]2[C@@H]3C(=O)O` gave YjeE inh inactive, Pol III holo inh -5.7% and Hsp90 Hop PPI -7.4%.
Cc1ccc(N=Nc2c(O)ccc3cc(S(=O)(=O)O)ccc23)cc1 was read as YjeE inh inactive, BRCT PPI green -2.2%[15.4 µM], Pol III holo inh -7.6%[11.4 µM], Hsp90 Hop PPI inconclusive and BRCT inh red 1.2%[15.4 µM].
Screening Cc1c2cc[n+](CCN3CCCCC3)cc2c(C)c2c1[nH]c1ccc(O)cc12 returned YjeE inh inactive, BRCT PPI green -5.0%[15.4 µM], Pol III holo inh 2.51µM*, Hsp90 Hop PPI -10.8%[11 µM] and BRCT inh red 0.2%[15.4 µM].
`COc1ccc(Nc2nc(N)nc(CN3CCc4ccccc4C3)n2)cc1` gave YjeE inh inactive, BRCT PPI green 0.9%, Pol III holo inh -4.1%, Hsp90 Hop PPI inconclusive and BRCT inh red 1.2%.
CN(C)c1ncc2nc(CCc3ccccc3)c(=O)n(-c3ccccc3)c2n1 was read as YjeE inh inactive, BRCT PPI green 35.4%, Pol III holo inh -3.8%, Hsp90 Hop PPI 20µM* and BRCT inh red 3.2%.
Screening C[C@@H]1C=CCC(=O)OC[C@H](C)C(=O)OC[C@H]2O[C@H]1C=C[C@H]2O returned BRCT PPI green 0.8%[15.4 µM] and BRCT inh red 2.1%[15.4 µM].
Screening Cc1nnc(NC(=O)c2ccc(S(=O)(=O)N(C)Cc3ccccc3)cc2)o1 returned YjeE inh inactive, BRCT PPI green 1.5%, Pol III holo inh -3.3%, GBA activity 14.2*, Hsp90 Hop PPI inconclusive and BRCT inh red -2.6%.
For O=c1cc(O)cc(/C=C\c2ccc(O)c(O)c2)o1 the results were YjeE inh inactive, BRCT PPI green 5.1%, Pol III holo inh 6.31µM*, Hsp90 Hop PPI 12.6µM* and BRCT inh red -8.3%.
Cn1c(=O)c(-c2ccc(Cl)cc2)nc2cnc(N3CCNCC3)nc21 was read as YjeE inh inactive, BRCT PPI green -2.6%, Pol III holo inh -7.1%, Hsp90 Hop PPI 2.2% and BRCT inh red -1.0%.
Screening C=CCSCC=C returned BRCT PPI green 0.3%[3.08 µM] and BRCT inh red -0.2%.
O=c1[nH]c(N2CCc3ccccc3C2)nc2c1CCCC2 was read as YjeE inh inactive, BRCT PPI green -0.9%, Pol III holo inh -0.1%, GBA activity 4.56*, Hsp90 Hop PPI -2.9% and BRCT inh red 0.0%.
For O=C(Nc1cccc(F)c1)N1CC[C@@]2(CCCN(C(=O)c3cc(C(F)(F)F)cc(C(F)(F)F)c3)C2)C1 the results were YjeE inh inactive, BRCT PPI green 1.1%, Pol III holo inh -9.5%, Hsp90 Hop PPI 1.0% and BRCT inh red 0.8%.
Screening CCOC(=O)c1[nH]c2ccc(C)cc2c1NC(=O)CN1CCCCC1 returned YjeE inh inactive, BRCT PPI green -1.6%, Pol III holo inh -1.5%, GBA activity >76.9, Hsp90 Hop PPI -4.0% and BRCT inh red -0.6%.
`O=c1[nH]c(-c2ccccc2O)nc2c1CCCC2` gave YjeE inh inactive, BRCT PPI green 1.9%, Pol III holo inh -1.5%, GBA activity 7.46*, Hsp90 Hop PPI 0.5% and BRCT inh red 0.2%.
Screening O=C(Nc1ccc(SC(F)F)cc1)c1ccc2nccnc2c1 returned YjeE inh inactive, BRCT PPI green -1.8%, Pol III holo inh -10.7%, GBA activity 12.4*, Hsp90 Hop PPI -7.6% and BRCT inh red 1.2%.
Cc1ccc(S(=O)(=O)Oc2ccc(N=Nc3ccc(-c4ccc(N=Nc5c(O)ccc6cc(S(=O)(=O)O)cc(S(=O)(=O)O)c56)c(C)c4)cc3C)cc2)cc1 was read as YjeE inh inactive, BRCT PPI green 6.7%, Pol III holo inh 31.6µM*, Hsp90 Hop PPI 0.0501µM* and BRCT inh red 2.6%.
`C/C=C\C1=C(CO)[C@H](O)[C@H]2OC2[C@@H]1O` (stereo partly specified) gave BRCT PPI green -1.2%[15.4 µM] and BRCT inh red 2.1%[15.4 µM].
Screening CSCc1nnc(NC(=O)c2ccc(S(=O)(=O)N(CC(C)C)CC(C)C)cc2)o1 returned YjeE inh inactive, BRCT PPI green 0.7%, Pol III holo inh -7.8%, GBA activity 6.84*, Hsp90 Hop PPI -24.8% and BRCT inh red 0.3%.
`COc1cc(-c2cc(C(=O)N3CCN(c4ccccn4)CC3)c3ccccc3n2)cc(OC)c1OC` gave YjeE inh inactive, BRCT PPI green 2.1%, Pol III holo inh -0.3%, GBA activity 14.6*, Hsp90 Hop PPI -3.9% and BRCT inh red -2.3%.
Screening NC(=O)C1CCN(c2nc(-c3ccccc3)nc3c2oc2ccccc23)CC1 returned YjeE inh inactive, BRCT PPI green -1.7%, Pol III holo inh 2.2%, GBA activity 8.27*, Hsp90 Hop PPI -2.7% and BRCT inh red -0.1%.
For C[C@]12C=CC(=O)C=C1CC[C@@H]1[C@H]3C[C@@H](O)[C@](O)(C(=O)CO)[C@]3(C)C[C@H](O)[C@]12F the results were YjeE inh inactive, Pol III holo inh -3.3% and Hsp90 Hop PPI -6.1%.
COc1ccc(Oc2ncc3nc(-c4cn(C)c5ccccc45)c(=O)n(C)c3n2)cc1 was read as YjeE inh inactive, BRCT PPI green -1.3%, Pol III holo inh -6.9%, Hsp90 Hop PPI -4.7% and BRCT inh red 0.3%.
For COc1ccc(C)cc1NC(=O)CCC(=O)Nc1ccc2nc(N3CCN(C)CC3)cc(C)c2c1 the results were YjeE inh inactive, BRCT PPI green -1.8%, Pol III holo inh -4.5%, GBA activity 9.5*, Hsp90 Hop PPI -2.1% and BRCT inh red 0.0%.

Screening data from PubChem.
